DT40 TDP1 no CPT: qHTS for Inhibitors of human tyrosyl-DNA phosphodiesterase 1 (TDP1): qHTS in cells in absence of CPT | DT40 Tdp1-/- hTDP1 cells, no CPT, ATP luminescence, 48 h | Potency, µM (highest dose often 46.2 µM), inactives show top-dose activity change, negative = growth inhibition, usual class: inhibitors | 420,000 tested, 15% active; also: potency is read from the fitted curve at half-maximal effect; nearly all actives have a fitted effect of over 55% in size
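Camptothecin absent (DMSO only). Human TDP1-complemented DT40 knockout cells, 400 cells/well, 37 °C for minimum 48 hr; ATP measured via CellTiter-Glo, 30 min dark incubation, luminescence.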
TDP1 cell CPT: growth inhibition of DT40 Tdp1-/-;hTDP1 cells with camptothecin (screen for TDP1 inhibitors). 420,000 tested, 12% active. Potency, µM (highest dose often 46.2 µM), without a hit: at the highest dose activity change, negative = growth inhibition, most hits filed as inhibitors. chicken DT40 Tdp1-/-;hTDP1 cells + 20 nM CPT, ATP luminescence, 48 h; also: potency is read from the fitted curve at half-maximal effect; nearly all actives have a fitted effect of over 55% in size
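Cell growth measured by CellTiter-Glo luminescence after a minimum 48 h, 37 C compound exposure with 20 nM CPT in Tdp1-knockout DT40 cells stably expressing hTDP1, seeded 400/well; qHTS titration format.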
VP16 counter: Gal4-VP16 reporter inhibition counter-screen; 310,000 tested, 3.5% active; Potency, µM (titrated, usually from 53.6 µM), for inactives: at the highest dose activity, negative = inhibition, actives largely listed as inhibitors; Drosophila S2 Gal4-VP16 UAS-luciferase, luminescence, 20 h;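 also: Gal4-VP16 expression switched on by copper sulfate through the metallothionein promoter; potency is read from the fitted curve at half-maximal effect; nearly all actives have a fitted effect of over 50% in size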
RORgamma inh: inhibitors of mouse ROR gamma transcriptional activity; AID 2551; Drosophila S2 Gal4-RORgamma UAS-luciferase reporter, 20 h; Potency, µM (top dose mostly 53.6 µM), for inactives: top-dose activity change, negative = inhibition, actives largely listed as inhibitors; P51450; 310,000 tested, 5.4% active; also: potency is read from the fitted curve at half-maximal effect; nearly all actives have a fitted effect of over 60% in size
Target sequence (P51450 whole entry, looked up, the tested form may be a part): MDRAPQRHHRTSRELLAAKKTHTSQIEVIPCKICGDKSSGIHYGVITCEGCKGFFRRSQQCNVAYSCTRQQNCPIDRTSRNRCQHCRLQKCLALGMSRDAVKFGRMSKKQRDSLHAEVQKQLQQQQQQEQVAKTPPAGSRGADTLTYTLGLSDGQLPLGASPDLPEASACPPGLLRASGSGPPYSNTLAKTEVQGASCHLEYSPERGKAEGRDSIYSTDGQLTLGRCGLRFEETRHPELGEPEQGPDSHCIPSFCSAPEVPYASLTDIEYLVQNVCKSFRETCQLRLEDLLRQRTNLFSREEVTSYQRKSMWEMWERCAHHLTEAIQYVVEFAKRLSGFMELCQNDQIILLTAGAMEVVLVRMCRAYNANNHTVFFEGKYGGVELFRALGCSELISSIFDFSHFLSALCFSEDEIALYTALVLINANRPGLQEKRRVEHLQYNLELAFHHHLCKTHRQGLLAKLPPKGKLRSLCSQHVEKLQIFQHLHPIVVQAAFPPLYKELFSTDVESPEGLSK
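Using a luciferase readout, inhibitors were identified by reduced reporter activity in Drosophila cells coexpressing a copper-inducible Gal4–ROR gamma fusion and UAS-driven Photinus luciferase, incubated 20 hr after 700 uM copper sulfate.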
LDHA block: inhibitors of human lactate dehydrogenase A. P00338. purified LDHA, NADH/diaphorase-resazurin fluorescence; active compounds read low. activity change, % (values are at about 110 or 230 µM). 480,000 tested, 0.15% active; in the data active = activity change below about -30%; inconclusive = mostly about -25% to -30%;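 also: plate controls were DMSO wells for no effect and wells without enzyme for full effect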
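Remaining NADH was detected by diaphorase (0.133 mg/mL) converting 37 µM resazurin to fluorescent resorufin, read at 0 and 20 minutes. The preceding 5-minute room-temperature reaction used 2 nM LDHA, 0.2 mM sodium pyruvate and 0.06 mM NADH at pH 7.4.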
IL1B secr inh: inflammasome signaling inhibition, IL-1 beta readout. THP-1 LPS/ATP IL-1B secretion, AlphaLISA, 16 h; active compounds read low. activity change, % at 57.5 µM. 360,000 tested, 4.7% active; in the data active = activity change below about -50%; inconclusive = mostly about -30% to -49%
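Secreted IL-1B measured by AlphaLISA bead assay after 16 h compound exposure of THP-1 cells; compounds (final up to 57.5 uM) added 1 h before LPS (250 ng/mL) and ATP (1.25 mM) stimulation; lower signal means less secretion.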
* hit, by the source's call; u = inconclusive; x = no result given. A selection: hits, their analogues and other compounds. The true share with any hit is near 18%. Unless noted, calls follow the shape of the dose curve; as a rule, active = well fitted curve in the direction sought with a large enough effect; inconclusive = small, poorly fitted or top-dose-only effect, or another doubt; inactive = no such curve, though single readings can be large; an effect the other way counts as inactive or inconclusive. Unless noted, % is scaled to controls: 0 for no effect and ±100 for the full control effect.

SMILES	DT40 TDP1 no CPT	TDP1 cell CPT	VP16 counter	RORgamma inh	LDHA block	IL1B secr inh
CN(c1ccccc1)S(=O)(=O)c1cccc(NC(=O)c2ccc3ncsc3c2)c1	u	10µM*	-19%	29%	-4	-69*
CC(C)C(=O)Nc1cccc(NC(=O)c2ccc(Cl)cc2Cl)c1	u	-23%	0%	45%	-9	-59*
CCc1ccc(OCC(=O)OCC(=O)c2cc3ccccc3o2)cc1	x	x	x	x	0	x
CN1CCN(C(=O)c2ccc3c(c2)N(Cc2ccc(F)cc2)C(=O)c2ccccc2S3(=O)=O)CC1	-28%	-15%	x	x	2	x
O=C(Cn1nc(N2CCN(c3ccccc3)CC2)ccc1=O)Nc1ccccc1	x	x	x	x	-18	x
CCNC(=O)c1ccccc1NC(=O)c1cccc(S(=O)(=O)N2CCC(C)CC2)c1	15µM*	u	-12%	22%	-2	-4
Cc1cc(Cl)ccc1OCCCC(=O)N1CCN(C(=O)c2ccco2)CC1	21µM*	u	4%	39%	-7	-1
CCOC(=O)[C@]12CCCC=C1N(Cc1ccccc1)C(=O)[C@H](CC(=O)N1CCC(c3ccccc3)CC1)C2	u	16µM*	x	x	-4	-5
Cc1ccc(NC(=O)Cn2c(=O)ccc3cc(S(=O)(=O)N4CCC(C)CC4)ccc32)c(C)c1	23µM*	u	x	x	-1	x
COc1ccc(CCC(=O)NCc2nc3cccnc3n2Cc2ccccc2)cc1	16µM*	u	x	x	-3	x
CCC(C(=O)NCCc1ccc(OC)c(OC)c1)n1nc(C)c2sc3ccccc3c2c1=O (stereo not drawn)	8.2µM*	9.2µM*	x	x	-8	x
COc1ccc(CNc2ccccc2SC)cc1OC	u	u	1%	-45%	18	-5
Cn1c(=O)[nH]c(=O)c2c1nc(CN1CCN(c3ccccc3F)CC1)n2CCCc1ccccc1	14µM*	u	12%	2%	3	-18
O=C(Nc1nc2ccccc2[nH]1)C12CC3CC(CC(C3)C1)C2	u	u	10µM*	6.3µM*	-11	-25
COc1cccc(C(=O)C2CCCN(Cc3cccc(OCCO)c3)C2)c1 (stereo not drawn)	-17%	17%	-1%	15%	-6	-2
CN(CC(=O)Nc1nc(-c2ccccc2)cs1)CC(=O)Nc1ccccc1C(F)(F)F	x	x	x	x	-1	x
CCOC(=O)CNC(=O)CSc1nnc(C)c(=O)[nH]1	0%	-6%	-6%	-17%	-5	11
CCCOC(=O)c1c(-c2ccccc2)nc(CC)c(C(=O)SCC)c1CCC	16µM*	u	x	x	-6	33
CCN(c1ccc(OC)cc1)S(=O)(=O)c1cc(-c2cc(C)no2)ccc1OC	u	-15%	2%	11%	1	0
COC(=O)c1ccc(NC(=O)c2ccc3nccnc3c2)cc1	29µM*	-24%	18%	u	3	-27
CCN(CC)S(=O)(=O)c1ccc(C)c(NC(=O)Cc2ccc(S(=O)(=O)N3CCOCC3)s2)c1	21µM*	u	-4%	15%	6	3
O=C(CCCN1C(=O)S/C(=C\C=C\c2ccccc2)C1=O)Nc1ccc(O)cc1	u	u	u	0.32µM*	-8	-78*
O=C(NNC(=S)NCc1ccco1)c1ccc(Cl)s1	u	u	-12%	1.8µM*	-2	15
O=C(Nc1ccc(-c2nccs2)cc1)C1CCCN1C(=O)c1cccs1 (stereo not drawn)	x	x	x	x	3	x
O=C(Nc1cccc([N+](=O)[O-])c1)Nc1cccc([N+](=O)[O-])c1	2.9µM*	4.6µM*	-1%	32%	-2	-57*
SMILES	DT40 TDP1 no CPT	TDP1 cell CPT	VP16 counter	RORgamma inh	LDHA block	IL1B secr inh
CCOC(=O)Cn1c(=O)oc2cc(S(=O)(=O)Nc3cc(OC)cc(OC)c3)ccc21	21µM*	16µM*	x	x	1	x
COc1ccc(-c2cccc(NC(=O)c3ccco3)c2)nn1	26µM*	u	x	x	-3	-10
CS(=O)(=O)c1ccc(Nc2nc(C(N)Cc3ccc(C(F)(F)F)cc3)cs2)cc1 (stereo not drawn)	-84%	21µM*	x	x	-1	-21
N#Cc1ccccc1S(=O)(=O)NC1CCSc2c(F)cccc21 (stereo not drawn)	x	x	x	x	-5	x
C/C(=N\OC(=O)c1c(-c2ccccc2Cl)noc1C)c1ccncc1	-4%	16%	-7%	-24%	-10	-145*
CCCCc1nc2ccccc2c(=O)n1NC(=O)c1c(O)c2c(n(CC(C)C)c1=O)CCCC2	9.2µM*	15µM*	17%	-9%	0	39
Cc1ccccc1NC(=O)c1ccc(CN2CC(=O)N3CCCCC3C2=O)cc1 (stereo not drawn)	-10%	3%	-9%	-25%	1	4
CC(C)(C)OC(=O)N1Cc2ccccc2C[C@H]1C(=O)Nc1ccc2c(c1)OCCO2	x	x	x	x	-5	x
CCOC(=O)[C@]12CCCC=C1N(Cc1cccc3ccccc13)C(=O)[C@H](CC(=O)NCc1cccc(C(F)(F)F)c1)C2	u	u	x	x	-4	-5
O=C(NCCC1=CCCCC1)c1ccc(Br)o1	9.2µM*	8.2µM*	14%	0%	0	5
Cc1ccc(NC(=O)c2cc3ccc(O)cc3oc2=O)cc1	x	x	x	x	1	x
Cc1cc(C)c2c(C)c(C(=O)Nc3nonc3-c3cccs3)oc2c1	x	x	x	x	-5	x
Cc1nn(C)cc1CN(C)Cc1c(C(=O)N(C)Cc2ccccc2)nc2ccccn12	u	u	3%	41%	-8	18
COc1ccc(CN2CCN(Cc3ccc(C)cc3)C(CCO)C2)cc1OC (stereo not drawn)	-10%	u	-10%	-5%	-4	23
CCOC(=O)[C@H]1[C@H]2COc3ccc(Cl)cc3[C@@H]2N2C(=O)CN(Cc3ccc(C)cc3)C(=O)[C@@]12C	16µM*	18µM*	x	x	-2	u
CCOCCCN1CN(Cc2ccco2)CNC1=S	-2%	-5%	-4%	11µM*	-6	10
Cc1ccccc1N1CCN(C2CCCN(C(=O)CCC(=O)N(C)C)C2)CC1 (stereo not drawn)	6%	3%	-18%	-8%	-8	-2
COc1cc2c(cc1OC)CN(CC(=O)Nc1ccccc1SC)CC2	23µM*	u	-12%	2%	-5	-29
O=C(NCCc1ccccc1)c1ccc2c(c1)N(Cc1ccc(Cl)cc1)C(=O)c1ccccc1S2(=O)=O	23µM*	15µM*	x	x	-2	x
